Experimental data taken from PubChem BioAssay AID1159580 (chemical genetic matrix, 2015).
Screen size: about 5,500 compounds; about 2,000 (36%) were called active. Not shown: some 18% with an inconclusive outcome. Rule as the data show it: active = normalized growth mostly below about 0.91 (no sharp cut-off); inconclusive = no clear call, values can overlap the other calls; inactive = mostly above about 0.92. The list shows a part of the results.

Assay: chemical genetic growth profiling, strain panel (AID 1159580);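 also: tested at 20 µM; growth read once vehicle control cultures reached saturation at 30 °C; 1 = growth at the plate median or of vehicle wells; lower values mean less growth of the strain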
Conditions: growth OD

Measured: normalized growth

CC[C@@]1(O)C(=O)OCc2c1cc1n(c2=O)Cc2cc3ccccc3nc2-1
active: S. cerevisiae deletion strains, locus YJR066W, strain TOR1, stronger effect = lower value 0.665 | S. cerevisiae deletion strains, locus YKL085W, strain MDH1 (second series), stronger effect = lower value 0.796 | S. cerevisiae deletion strains, locus YKL085W, strain MDH1, stronger effect = lower value 0.796 | S. cerevisiae deletion strains, locus YKR001C, strain vps1, stronger effect = lower value 0.549 | S. cerevisiae deletion strains, locus YKR026C, strain gcn3, stronger effect = lower value 0.919 | S. cerevisiae deletion strains, locus YKR091W, strain srl3, stronger effect = lower value 0.914 | S. cerevisiae deletion strains, locus YLL001W, strain dnm1, stronger effect = lower value 0.831 | S. cerevisiae deletion strains, locus YLL026W, stronger effect = lower value 0.727 | S. cerevisiae deletion strains, locus YLL041C, strain sdh2, stronger effect = lower value 0.924 | S. cerevisiae deletion strains, locus YLR027C, strain aat2, stronger effect = lower value 0.653 | S. cerevisiae deletion strains, locus YLR058C, strain SHM2, stronger effect = lower value 0.881 | S. cerevisiae deletion strains, locus YLR102C, strain apc9, stronger effect = lower value 0.913 | S. cerevisiae deletion strains, locus YLR113W, strain HOG1, stronger effect = lower value 0.711 | S. cerevisiae deletion strains, locus YLR221C, strain rsa3, stronger effect = lower value 0.693 | S. cerevisiae deletion strains, locus YLR258W, strain gsy2, stronger effect = lower value 0.78 | S. cerevisiae deletion strains, locus YLR262C, strain YPT6 (second series), stronger effect = lower value 0.484 | S. cerevisiae deletion strains, locus YLR268W, strain sec22, stronger effect = lower value 0.63 | S. cerevisiae deletion strains, locus YLR320W, strain mms22, stronger effect = lower value 0.108 | S. cerevisiae deletion strains, locus YLR330W, strain CHS5, stronger effect = lower value 0.893 | S. cerevisiae deletion strains, locus YLR342W, strain FKS1 (second series), stronger effect = lower value 0.732 | S. cerevisiae deletion strains, locus YLR342W, strain FKS1, stronger effect = lower value 0.647 | S. cerevisiae deletion strains, locus YLR370C, strain arc18, stronger effect = lower value 0.832 | S. cerevisiae deletion strains, locus YML032C, strain rad52, stronger effect = lower value 0.0917 | S. cerevisiae deletion strains, locus YML120C, strain ndi1, stronger effect = lower value 0.868 | S. cerevisiae deletion strains, locus YML124C, strain tub3, stronger effect = lower value 0.903 | S. cerevisiae deletion strains, locus YMR058W, strain fet3, stronger effect = lower value 0.705 | S. cerevisiae deletion strains, locus YMR078C, strain ctf18, stronger effect = lower value 0.111 | S. cerevisiae deletion strains, locus YMR125W, strain sto1, stronger effect = lower value 0.856 | S. cerevisiae deletion strains, locus YMR129W, stronger effect = lower value 0.893 | S. cerevisiae deletion strains, locus YMR205C, strain PFK2, stronger effect = lower value 0.798 | S. cerevisiae deletion strains, locus YMR223W, strain ubp8, stronger effect = lower value 0.671 | S. cerevisiae deletion strains, locus YMR231W, strain pep5, stronger effect = lower value 0.268 | S. cerevisiae deletion strains, locus YMR263W, strain SAP30, stronger effect = lower value 0.847 | S. cerevisiae deletion strains, locus YMR307W, strain GAS1, stronger effect = lower value 0.461 | S. cerevisiae deletion strains, locus YNL067W, strain RPL9B, stronger effect = lower value 0.781 | S. cerevisiae deletion strains, locus YNL071W, strain lat1, stronger effect = lower value 0.744 | S. cerevisiae deletion strains, locus YNL183C, strain NPR1, stronger effect = lower value 0.643 | S. cerevisiae deletion strains, locus YNL209W, strain ssb2, stronger effect = lower value 0.87 | S. cerevisiae deletion strains, locus YNL233W, strain BNI4, stronger effect = lower value 0.804 | S. cerevisiae deletion strains, locus YNL248C, strain rpa49, stronger effect = lower value 0.679 | S. cerevisiae deletion strains, locus YNL250W, strain rad50, stronger effect = lower value 0.152 | S. cerevisiae deletion strains, locus YNL271C, strain bni1, stronger effect = lower value 0.814 | S. cerevisiae deletion strains, locus YNL298W, strain CLA4, stronger effect = lower value 0.74 | S. cerevisiae deletion strains, locus YNL307C, strain MCK1, stronger effect = lower value 0.505 | S. cerevisiae deletion strains, locus YNL322C, strain KRE1 (second series), stronger effect = lower value 0.465 | S. cerevisiae deletion strains, locus YNR052C, strain pop2, stronger effect = lower value 0.207 | S. cerevisiae deletion strains, locus YOL147C, strain pex11, stronger effect = lower value 0.807 | S. cerevisiae deletion strains, locus YOR001W, strain rrp6, stronger effect = lower value 0.847 | S. cerevisiae deletion strains, locus YOR069W, strain VPS5, stronger effect = lower value 0.883 | S. cerevisiae deletion strains, locus YOR070C, strain gyp1, stronger effect = lower value 0.739 | S. cerevisiae deletion strains, locus YOR080W, strain dia2, stronger effect = lower value 0.543 | S. cerevisiae deletion strains, locus YOR083W, strain WHI5, stronger effect = lower value 0.814 | S. cerevisiae deletion strains, locus YOR106W, strain vam3, stronger effect = lower value 0.366 | S. cerevisiae deletion strains, locus YOR136W, strain idh2, stronger effect = lower value 0.915 | S. cerevisiae deletion strains, locus YOR144C, strain elg1, stronger effect = lower value 0.542 | S. cerevisiae deletion strains, locus YOR184W, strain ser1, stronger effect = lower value 0.67 | S. cerevisiae deletion strains, locus YOR231W, strain MKK1, stronger effect = lower value 0.78 | S. cerevisiae deletion strains, locus YOR265W, strain rbl2, stronger effect = lower value 0.796 | S. cerevisiae deletion strains, locus YOR270C, strain vph1, stronger effect = lower value 0.576 | S. cerevisiae deletion strains, locus YOR290C, strain snf2, stronger effect = lower value 0.746 | S. cerevisiae deletion strains, locus YPL051W, strain arl3, stronger effect = lower value 0.828 | S. cerevisiae deletion strains, locus YPL078C, strain atp4, stronger effect = lower value 0.868 | S. cerevisiae deletion strains, locus YPL240C, strain hsp82, stronger effect = lower value 0.857 | S. cerevisiae deletion strains, locus YPL256C, strain CLN2, stronger effect = lower value 0.784 | S. cerevisiae deletion strains, locus YPR119W, strain clb2, stronger effect = lower value 0.893 | S. cerevisiae deletion strains, locus YPR141C, strain kar3, stronger effect = lower value 0.836 | S. cerevisiae deletion strains, locus YPR163C, strain tif3, stronger effect = lower value 0.276 | S. cerevisiae deletion strains, locus YPR167C, strain met16, stronger effect = lower value 0.795 | S. cerevisiae deletion strains, strain wtn01, stronger effect = lower value 0.739 | S. cerevisiae strains, strain wild type, stronger effect = lower value 0.892
inactive: S. cerevisiae deletion strains, locus YJR075W, strain HOC1, stronger effect = lower value 0.88 | S. cerevisiae deletion strains, locus YKL009W, strain mrt4, stronger effect = lower value 0.936 | S. cerevisiae deletion strains, locus YKL068W, stronger effect = lower value 0.951 | S. cerevisiae deletion strains, locus YKL160W, strain elf1, stronger effect = lower value 0.965 | S. cerevisiae deletion strains, locus YKL190W, strain CNB1, stronger effect = lower value 0.948 | S. cerevisiae deletion strains, locus YLR039C, strain RIC1, stronger effect = lower value 0.692 | S. cerevisiae deletion strains, locus YLR262C, strain YPT6, stronger effect = lower value 0.662 | S. cerevisiae deletion strains, locus YLR357W, strain rsc2, stronger effect = lower value 1 | S. cerevisiae deletion strains, locus YLR371W, strain rom2, stronger effect = lower value 0.929 | S. cerevisiae deletion strains, locus YLR384C, strain iki3, stronger effect = lower value 0.96 | S. cerevisiae deletion strains, locus YLR418C, strain cdc73, stronger effect = lower value 0.857 | S. cerevisiae deletion strains, locus YML016C, strain PPZ1, stronger effect = lower value 0.998 | S. cerevisiae deletion strains, locus YNL128W, strain TEP1, stronger effect = lower value 0.937 | S. cerevisiae deletion strains, locus YNL153C, strain GIM3, stronger effect = lower value 0.892 | S. cerevisiae deletion strains, locus YNR049C, strain mso1, stronger effect = lower value 0.947 | S. cerevisiae deletion strains, locus YOL006C, strain TOP1, stronger effect = lower value 0.971 | S. cerevisiae deletion strains, locus YOL012C, strain htz1 0.487 | S. cerevisiae deletion strains, locus YOR061W, strain CKA2, stronger effect = lower value 0.912 | S. cerevisiae deletion strains, locus YOR316C, strain cot1, stronger effect = lower value 0.942 | S. cerevisiae deletion strains, locus YPL106C, strain sse1, stronger effect = lower value 0.879
